Measured values from the supplement of paper PMC4466140.

target: AgAbp1; assay: SPOT peptide array binding signal intensity (averaged, normalized) (arbitrary units (background-subtracted, floor 0; scale differs between SH3 domains)); higher = stronger binding of the SH3 domain to the peptide
Outline: (§1)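 The binding signal is the normalized, background-subtracted spot intensity averaged over replicates; its arbitrary units differ between domains. It was obtained by incubating 10 μg/ml GST-fused SH3 domains from four yeast species overnight at 4°C in TBS-based blocking buffer on cellulose membranes with synthetic 15-mer peptides, cysteines replaced by serines, then detecting with anti-GST antibody, HRP anti-mouse secondary and luminol.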

Row | Binder | SPOT peptide array binding signal intensity
1 | VPPPMQPPPIESSNL | ≤ 0

target: AgBbc1; assay: as above
Outline: as §1

Row | Binder | SPOT peptide array binding signal intensity
2 | VPPPMQPPPIESSNL | 2.5

target: AgBem1-D1; assay: as above
Outline: as §1

Row | Binder | SPOT peptide array binding signal intensity
3 | VPPPMQPPPIESSNL | 238

target: AgBzz1-D1; assay: as above
Outline: as §1

Row | Binder | SPOT peptide array binding signal intensity
4 | VPPPMQPPPIESSNL | ≤ 0

target: AgBzz1-D2; assay: as above
Outline: as §1

Row | Binder | SPOT peptide array binding signal intensity
5 | VPPPMQPPPIESSNL | ≤ 0

target: AgCyk3; assay: as above
Outline: as §1

Row | Binder | SPOT peptide array binding signal intensity
6 | VPPPMQPPPIESSNL | 0.5

target: AgFus1; assay: as above
Outline: as §1

Row | Binder | SPOT peptide array binding signal intensity
7 | VPPPMQPPPIESSNL | 159

target: AgHof1; assay: as above
Outline: as §1

Row | Binder | SPOT peptide array binding signal intensity
8 | VPPPMQPPPIESSNL | 0.25

target: AgHse1; assay: as above
Outline: as §1

Row | Binder | SPOT peptide array binding signal intensity
9 | VPPPMQPPPIESSNL | 90

target: AgLsb1; assay: as above
Outline: as §1

Row | Binder | SPOT peptide array binding signal intensity
10 | VPPPMQPPPIESSNL | ≤ 0

target: AgLsb4; assay: as above
Outline: as §1

Row | Binder | SPOT peptide array binding signal intensity
11 | VPPPMQPPPIESSNL | ≤ 0

target: AgMyo5; assay: as above
Outline: as §1

Row | Binder | SPOT peptide array binding signal intensity
12 | VPPPMQPPPIESSNL | 102

target: AgNbp2; assay: as above
Outline: as §1

Row | Binder | SPOT peptide array binding signal intensity
13 | VPPPMQPPPIESSNL | 98

target: AgRvs167; assay: as above
Outline: as §1

Row | Binder | SPOT peptide array binding signal intensity
14 | VPPPMQPPPIESSNL | ≤ 0

target: AgSho1; assay: as above
Outline: as §1

Row | Binder | SPOT peptide array binding signal intensity
15 | VPPPMQPPPIESSNL | 67

target: AgSla1-D1-D2; assay: as above
Outline: as §1

Row | Binder | SPOT peptide array binding signal intensity
16 | VPPPMQPPPIESSNL | ≤ 0

target: AgSla1-D3; assay: as above
Outline: as §1

Row | Binder | SPOT peptide array binding signal intensity
17 | VPPPMQPPPIESSNL | 0.75

target: CaAbp1-D1; assay: as above
Outline: as §1

Row | Binder | SPOT peptide array binding signal intensity
18 | VPPPMQPPPIESSNL | ≤ 0

target: CaAbp1-D2; assay: as above
Outline: as §1

Row | Binder | SPOT peptide array binding signal intensity
19 | VPPPMQPPPIESSNL | 8

target: CaBbc1; assay: as above
Outline: as §1

Row | Binder | SPOT peptide array binding signal intensity
20 | VPPPMQPPPIESSNL | 10.5

target: CaBem1-D1; assay: as above
Outline: as §1

Row | Binder | SPOT peptide array binding signal intensity
21 | VPPPMQPPPIESSNL | 26

target: CaBzz1-D1; assay: as above
Outline: as §1

Row | Binder | SPOT peptide array binding signal intensity
22 | VPPPMQPPPIESSNL | 35

target: CaBzz1-D2; assay: as above
Outline: as §1

Row | Binder | SPOT peptide array binding signal intensity
23 | VPPPMQPPPIESSNL | 8.25

target: CaCyk3; assay: as above
Outline: as §1

Row | Binder | SPOT peptide array binding signal intensity
24 | VPPPMQPPPIESSNL | 8

target: CaFus1; assay: as above
Outline: as §1

Row | Binder | SPOT peptide array binding signal intensity
25 | VPPPMQPPPIESSNL | 740

target: CaHof1; assay: as above
Outline: as §1

Row | Binder | SPOT peptide array binding signal intensity
26 | VPPPMQPPPIESSNL | ≤ 0

target: CaHse1; assay: as above
Outline: as §1

Row | Binder | SPOT peptide array binding signal intensity
27 | VPPPMQPPPIESSNL | 68

target: CaLsb1; assay: as above
Outline: as §1

Row | Binder | SPOT peptide array binding signal intensity
28 | VPPPMQPPPIESSNL | 0.5

target: CaLsb4; assay: as above
Outline: as §1

Row | Binder | SPOT peptide array binding signal intensity
29 | VPPPMQPPPIESSNL | 388

target: CaMyo5; assay: as above
Outline: as §1

Row | Binder | SPOT peptide array binding signal intensity
30 | VPPPMQPPPIESSNL | 142

target: CaNbp2; assay: as above
Outline: as §1

Row | Binder | SPOT peptide array binding signal intensity
31 | VPPPMQPPPIESSNL | 172

target: CaRvs167; assay: as above
Outline: as §1

Row | Binder | SPOT peptide array binding signal intensity
32 | VPPPMQPPPIESSNL | 12.5

target: CaRvs167-3; assay: as above
Outline: as §1

Row | Binder | SPOT peptide array binding signal intensity
33 | VPPPMQPPPIESSNL | 1

target: CaSho1; assay: as above
Outline: as §1

Row | Binder | SPOT peptide array binding signal intensity
34 | VPPPMQPPPIESSNL | 279

target: CaSla1-D1-D2; assay: as above
Outline: as §1

Row | Binder | SPOT peptide array binding signal intensity
35 | VPPPMQPPPIESSNL | 168

target: CaSla1-D3; assay: as above
Outline: as §1

Row | Binder | SPOT peptide array binding signal intensity
36 | VPPPMQPPPIESSNL | 249

target: ScAbp1; assay: as above
Outline: as §1

Row | Binder | SPOT peptide array binding signal intensity
37 | VPPPMQPPPIESSNL | ≤ 0
